This note sets out measurements from PubChem BioAssay (EPA / NIEHS).

Conditions in all cases: mRNA level, 48 h; actives raise or lower the signal
Read-out in assay [1]: MYC, MYC (gene 4609)
Nature of the assay: LTEA_HepaRG_MYC: Life Technologies and Expression Analysis (LTEA) Assay for MYC using HepaRG (AID 2283518). In a few lines:
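HepaRG, ~100,000 cells/well, collagen I; 48 h plating; serum-free induction medium; 48 h dosing, duplicate, 100 uM top, half-log, 0.5% DMSO; total RNA → qRT-PCR MYC; gain/loss fit vs DMSO.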

Read-out in assay [2]: Paternally Expressed 10 (PEG10), PEG10 (gene 23089)
Kind of assay: LTEA_HepaRG_PEG10: Life Technologies and Expression Analysis (LTEA) Assay for Paternally Expressed 10 (PEG10) using HepaRG (AID 2283520). The essentials: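 HepaRG, 48 h post-plating → serum-free induction medium → 48 h chemical exposure (duplicate, 8-pt, max 100 uM, half-log, 0.5% DMSO) → lysis in RLT → TaqMan qRT-PCR for PEG10, ACTB/GAPDH/POLR2A normalisation.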

Read-out in assay [3]: Nuclear factor NF-kappa-B p105 subunit (Homo sapiens) (UniProt P19838)
Nature of the assay: LTEA_HepaRG_NFKB1: Life Technologies and Expression Analysis (LTEA) Assay for Nuclear Factor Kappa B Subunit 1 (NFKB1) using HepaRG (AID 2283521).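 Also: differentiated human HepaRG liver cells in serum-free induction medium.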 In a few lines: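 NFKB1 transcript was measured by TaqMan qRT-PCR on Fluidigm arrays, normalised to three housekeeping genes and fitted in both directions against 0.5% DMSO. HepaRG cells were dosed in duplicate for 48 h in serum-free induction medium, eight half-log steps from 100 uM.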

Read-out in assay [4]: Protein phosphatase 2A (PPP2R4), PTPA (gene 5524)
Kind of assay: LTEA_HepaRG_PPP2R4: Life Technologies and Expression Analysis (LTEA) Assay for Protein phosphatase 2A (PPP2R4) using HepaRG (AID 2283522). In a few lines:
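Readout is PPP2R4 transcript level by microfluidic qRT-PCR after 48 h chemical treatment of human HepaRG liver cells. Concentrations spanned 100 uM downward in half-log steps; gain or loss of signal was fitted relative to DMSO.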

Read-out in assay [5]: Phosphatase and tensin (PTEN), PTEN (gene 5728)
Nature of the assay: LTEA_HepaRG_PTEN: Life Technologies and Expression Analysis (LTEA) Assay for Phosphatase and tensin (PTEN) using HepaRG (AID 2283523). The essentials:
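Read-out is PTEN transcript level by multiplexed TaqMan qRT-PCR after 48 h chemical treatment of human HepaRG cultures in serum-free induction medium. Concentrations spanned 100 uM downward in half-log steps, 0.5% DMSO throughout; activity fitted in both directions against vehicle.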

Read-out in assay [6]: solute carrier (SLC22A1), SLC22A1 (gene 6580)
Nature of the assay: LTEA_HepaRG_SLC22A1: Life Technologies and Expression Analysis (LTEA) Assay for solute carrier (SLC22A1) using HepaRG (AID 2283524).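 As to AC50: differentiated human HepaRG liver cells in serum-free induction medium.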 The essentials: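 HepaRG (human liver line), 48 h dosing in serum-free induction medium; 8 conc., half-log down from 100 uM, 0.5% DMSO vehicle, duplicates. Endpoint: SLC22A1 mRNA, qRT-PCR, housekeeping-normalized; gain/loss fit vs DMSO.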

Read-out in assay [7]: Pyruvate Dehydrogenase Kinase 4 (PDK4), PDK4 (gene 5166)
Kind of assay: LTEA_HepaRG_PDK4: Life Technologies and Expression Analysis (LTEA) Assay for Pyruvate Dehydrogenase Kinase 4 (PDK4) using HepaRG (AID 2283525). In a few lines: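 In this multiplexed human HepaRG expression assay, cells are treated 48 h with test chemicals across an eight-point range starting at 100 uM. PDK4 mRNA changes, normalized to ACTB/GAPDH/POLR2A, are fitted in both directions relative to vehicle.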

Read-out in assay [8]: NAD(P)H dehydrogenase [quinone] 1 (NQO1), NQO1 (gene 1728)
Nature of the assay: LTEA_HepaRG_NQO1: Life Technologies and Expression Analysis (LTEA) Assay for NAD(P)H dehydrogenase [quinone] 1 (NQO1) using HepaRG (AID 2283526). The essentials:
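HepaRG, 48 h post-plating → serum-free induction medium → test chemical 48 h (duplicate, 100 uM top, half-log x8, 0.5% DMSO) → RNA isolation → qRT-PCR, ACTB/GAPDH/POLR2A normalization; bidirectional curve fit vs DMSO baseline.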

Read-out in assay [9]: Nuclear factor erythroid 2-related factor 2 (Homo sapiens) (UniProt Q16236)
Nature of the assay: LTEA_HepaRG_NFE2L2: Life Technologies and Expression Analysis (LTEA) Assay for Nuclear factor erythroid 2-related factor 2 (NFE2L2) Transcription Factor using HepaRG (AID 2283527). In a few lines:
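Transcript level of NFE2L2 is the read-out, measured by microfluidic TaqMan qRT-PCR and normalized to three housekeeping genes. Human HepaRG cultures received test chemical for 48 h at up to 100 uM in half-log steps. Gain or loss of signal is fitted relative to 0.5% DMSO.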

Read-out in assay [10]: succinate dehydrogenase complex iron sulfur subunit B (SDHB), SDHB (gene 6390)
Kind of assay: LTEA_HepaRG_SDHB: Life Technologies and Expression Analysis (LTEA) Assay for succinate dehydrogenase complex iron sulfur subunit B (SDHB) using HepaRG (AID 2283528). The essentials:
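SDHB transcript level read by TaqMan qRT-PCR, housekeeping-normalised (ACTB, GAPDH, POLR2A), after 48 h chemical treatment of plated HepaRG cells; eight concentrations top 100 uM, half-log steps, 0.5% DMSO, duplicates; fitted both directions against DMSO.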

Read-out in assay [11]: Signal transducer and activator of transcription 3 (Homo sapiens) (UniProt P40763)
Kind of assay: LTEA_HepaRG_STAT3: Life Technologies and Expression Analysis (LTEA) Assay for Signal transducer and activator of transcription (STAT3) using HepaRG (AID 2283529). The essentials:
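Read-out is STAT3 mRNA level by qRT-PCR, normalized to three housekeeping genes, in human HepaRG liver cells treated for 48 h. Concentrations ran from 100 uM downward in half-log steps; curves were fitted for gain or loss relative to 0.5% DMSO.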

Read-out in assay [12]: solute carrier (SLCO1B1), SLCO1B1 (gene 10599)
Nature of the assay: LTEA_HepaRG_SLCO1B1: Life Technologies and Expression Analysis (LTEA) Assay for solute carrier (SLCO1B1) using HepaRG (AID 2283530). In a few lines:
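HepaRG, serum-free induction medium, 48 h dosing, 8-pt half-log from 100 uM, 0.5% DMSO vehicle, duplicates. Readout: SLCO1B1 mRNA, qRT-PCR, ACTB/GAPDH/POLR2A normalization; up or down fit vs DMSO.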

Read-out in assay [13]: sulfotransferase 2A1 (SULT2A1), SULT2A1 (gene 6822)
Nature of the assay: LTEA_HepaRG_SULT2A1: Life Technologies and Expression Analysis (LTEA) Assay for sulfotransferase 2A1 (SULT2A1) using HepaRG (AID 2283531). In a few lines: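 Transcript levels of SULT2A1, quantified by qRT-PCR and normalized to three housekeeping genes, serve as the readout. Human HepaRG cultures receive test chemicals for 48 h at up to 100 uM in half-log steps, with 0.5% DMSO vehicle.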

Read-out in assay [14]: Transforming Growth Factor (TGFA), TGFA (gene 7039)
Nature of the assay: LTEA_HepaRG_TGFA: Life Technologies and Expression Analysis (LTEA) Assay for Transforming Growth Factor (TGFA) using HepaRG (AID 2283532). The essentials:
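HepaRG (human liver line), 48 h exposure, 8 conc. half-log down from 100 uM, 0.5% DMSO vehicle, duplicates; serum-free induction medium. TGFA mRNA by TaqMan qRT-PCR, ACTB/GAPDH/POLR2A normalization; gain/loss fit vs DMSO.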

Read-out in assay [15]: Transforming Growth Factor (TGFB1), TGFB1 (gene 7040)
Kind of assay: LTEA_HepaRG_TGFB1: Life Technologies and Expression Analysis (LTEA) Assay for Transforming Growth Factor (TGFB1) Transporter using HepaRG (AID 2283533). The essentials:
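HepaRG, 48 h post-plating, switched to serum-free induction medium; chemicals 100 uM top, half-log, 8 pts, 0.5% DMSO, dup; 48 h exposure; RNA → Fluidigm TaqMan qRT-PCR; norm ACTB/GAPDH/POLR2A; bidirectional fit vs DMSO.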

Read-out in assay [16]: Tumor necrosis factor receptor 1 (TNFRSF1A), TNFRSF1A (gene 7132)
Nature of the assay: LTEA_HepaRG_TNFRSF1A: Life Technologies and Expression Analysis (LTEA) Assay for Tumor necrosis factor receptor 1 (TNFRSF1A) using HepaRG (AID 2283535). The essentials: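 Read-out is TNFRSF1A transcript level by TaqMan qRT-PCR, normalized to three housekeeping genes, scored as gain or loss of signal versus 0.5% DMSO. Human HepaRG cells received test chemicals for 48 h at up to 100 uM (half-log series).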

Read-out in assay [17]: Thyroid Hormone Responsive (THRSP), THRSP (gene 7069)
Kind of assay: LTEA_HepaRG_THRSP: Life Technologies and Expression Analysis (LTEA) Assay for Thyroid Hormone Responsive (THRSP) using HepaRG (AID 2283536). The essentials: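 mRNA induction or loss relative to 0.5% DMSO vehicle was fitted bidirectionally across an eight-point curve whose highest exposure was 100 uM. Human HepaRG liver cells received chemicals in duplicate over 48 h before RNA extraction.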

Read-out in assay [18]: TIMP1, TIMP1 (gene 7076)
Nature of the assay: LTEA_HepaRG_TIMP1: Life Technologies and Expression Analysis (LTEA) Assay for TIMP1 using HepaRG (AID 2283534).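 Also: TaqMan qRT-PCR signal normalized to ACTB GAPDH and POLR2A housekeeping genes.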 In a few lines:
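Readout is TIMP1 mRNA level measured by qRT-PCR and normalized to three housekeeping genes. Human HepaRG cells were treated for 48 h in duplicate at eight concentrations up to 100 uM (0.5% DMSO); gain or loss fitted against DMSO.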

Read-out in assay [19]: Cellular tumor antigen p53 (Homo sapiens) (UniProt P04637)
Kind of assay: LTEA_HepaRG_TP53: Life Technologies and Expression Analysis (LTEA) Assay for Tumor Protein P53 (TP53) using HepaRG (AID 2283537). The essentials: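 TP53 transcript measured by qRT-PCR, normalized to three housekeeping genes, after 48 h treatment of human HepaRG cultures with chemicals from 100 uM downward in half-log steps (0.5% DMSO vehicle, serum-free induction medium). Up- or down-regulation fitted against DMSO.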

Active and inactive are the calls of the source. The calls were made as follows: active = hit-call score of the fitted dose curve at least 0.9, where 1 is the maximum; inactive = score below 0.9.

Chain of Nuclear factor NF-kappa-B p105 subunit (Homo sapiens) (P19838 whole entry, looked up): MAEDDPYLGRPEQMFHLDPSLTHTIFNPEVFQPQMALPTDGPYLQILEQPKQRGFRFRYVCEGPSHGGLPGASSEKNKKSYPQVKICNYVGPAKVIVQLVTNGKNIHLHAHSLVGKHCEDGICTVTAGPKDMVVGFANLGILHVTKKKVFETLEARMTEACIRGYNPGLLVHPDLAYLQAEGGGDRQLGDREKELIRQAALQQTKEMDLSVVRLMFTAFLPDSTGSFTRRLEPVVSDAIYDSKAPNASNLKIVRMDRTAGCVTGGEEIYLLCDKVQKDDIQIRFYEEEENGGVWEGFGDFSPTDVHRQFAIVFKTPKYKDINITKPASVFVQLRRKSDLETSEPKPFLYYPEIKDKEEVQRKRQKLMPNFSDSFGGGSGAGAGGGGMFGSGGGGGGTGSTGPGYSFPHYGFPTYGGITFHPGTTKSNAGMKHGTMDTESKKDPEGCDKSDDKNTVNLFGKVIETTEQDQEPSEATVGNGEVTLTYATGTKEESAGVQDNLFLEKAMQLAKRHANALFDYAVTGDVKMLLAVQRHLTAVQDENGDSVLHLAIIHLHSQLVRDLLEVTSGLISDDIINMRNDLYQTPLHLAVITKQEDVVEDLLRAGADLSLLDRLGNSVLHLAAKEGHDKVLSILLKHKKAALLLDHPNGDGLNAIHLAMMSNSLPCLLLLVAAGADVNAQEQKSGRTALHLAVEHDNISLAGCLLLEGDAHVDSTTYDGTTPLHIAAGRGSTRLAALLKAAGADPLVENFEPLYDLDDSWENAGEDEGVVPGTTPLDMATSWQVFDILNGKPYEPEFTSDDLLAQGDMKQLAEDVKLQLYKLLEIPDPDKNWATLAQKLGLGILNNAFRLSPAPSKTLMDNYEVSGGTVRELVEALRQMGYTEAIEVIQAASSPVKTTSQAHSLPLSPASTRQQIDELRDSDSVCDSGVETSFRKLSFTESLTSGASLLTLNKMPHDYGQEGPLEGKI
Chain of Nuclear factor erythroid 2-related factor 2 (Homo sapiens) (Q16236 whole entry, looked up): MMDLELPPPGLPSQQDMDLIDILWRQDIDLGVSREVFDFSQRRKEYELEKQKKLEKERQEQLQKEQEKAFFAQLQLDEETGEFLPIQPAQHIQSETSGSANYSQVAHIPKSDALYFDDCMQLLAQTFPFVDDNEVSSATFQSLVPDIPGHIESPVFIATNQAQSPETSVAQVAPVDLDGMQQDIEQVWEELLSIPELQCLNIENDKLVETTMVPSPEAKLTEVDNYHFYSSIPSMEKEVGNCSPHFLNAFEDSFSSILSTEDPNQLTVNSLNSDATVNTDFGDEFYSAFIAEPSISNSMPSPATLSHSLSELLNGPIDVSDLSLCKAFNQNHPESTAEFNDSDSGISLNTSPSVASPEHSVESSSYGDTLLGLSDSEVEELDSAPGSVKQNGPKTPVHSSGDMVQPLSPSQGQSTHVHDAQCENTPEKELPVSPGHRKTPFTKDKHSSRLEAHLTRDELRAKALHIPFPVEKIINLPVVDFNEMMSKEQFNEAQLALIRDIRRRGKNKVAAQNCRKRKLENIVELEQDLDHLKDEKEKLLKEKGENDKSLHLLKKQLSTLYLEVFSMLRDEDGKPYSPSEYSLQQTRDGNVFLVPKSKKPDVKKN
Chain of Signal transducer and activator of transcription 3 (Homo sapiens) (P40763 whole entry, looked up): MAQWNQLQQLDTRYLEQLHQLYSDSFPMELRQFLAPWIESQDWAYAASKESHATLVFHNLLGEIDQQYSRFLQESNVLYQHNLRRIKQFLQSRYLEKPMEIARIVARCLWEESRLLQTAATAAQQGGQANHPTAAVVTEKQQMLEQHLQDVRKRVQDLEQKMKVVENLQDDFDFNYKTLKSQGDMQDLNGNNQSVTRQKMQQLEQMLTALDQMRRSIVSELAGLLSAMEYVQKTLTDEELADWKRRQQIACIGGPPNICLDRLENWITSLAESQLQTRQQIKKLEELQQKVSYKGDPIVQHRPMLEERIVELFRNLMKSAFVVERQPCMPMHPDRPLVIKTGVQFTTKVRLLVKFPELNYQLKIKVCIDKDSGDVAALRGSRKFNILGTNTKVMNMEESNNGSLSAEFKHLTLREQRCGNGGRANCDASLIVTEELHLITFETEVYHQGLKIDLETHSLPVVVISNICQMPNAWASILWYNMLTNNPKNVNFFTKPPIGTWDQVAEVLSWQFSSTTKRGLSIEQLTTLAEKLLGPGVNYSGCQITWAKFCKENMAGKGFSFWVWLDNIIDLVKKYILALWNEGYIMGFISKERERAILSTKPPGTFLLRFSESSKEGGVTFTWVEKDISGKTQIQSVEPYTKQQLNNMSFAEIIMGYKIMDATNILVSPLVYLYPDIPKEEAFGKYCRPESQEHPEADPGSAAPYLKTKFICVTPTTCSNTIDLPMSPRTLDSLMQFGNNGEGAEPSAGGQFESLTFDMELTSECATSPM
Chain of Cellular tumor antigen p53 (Homo sapiens) (P04637 whole entry, looked up): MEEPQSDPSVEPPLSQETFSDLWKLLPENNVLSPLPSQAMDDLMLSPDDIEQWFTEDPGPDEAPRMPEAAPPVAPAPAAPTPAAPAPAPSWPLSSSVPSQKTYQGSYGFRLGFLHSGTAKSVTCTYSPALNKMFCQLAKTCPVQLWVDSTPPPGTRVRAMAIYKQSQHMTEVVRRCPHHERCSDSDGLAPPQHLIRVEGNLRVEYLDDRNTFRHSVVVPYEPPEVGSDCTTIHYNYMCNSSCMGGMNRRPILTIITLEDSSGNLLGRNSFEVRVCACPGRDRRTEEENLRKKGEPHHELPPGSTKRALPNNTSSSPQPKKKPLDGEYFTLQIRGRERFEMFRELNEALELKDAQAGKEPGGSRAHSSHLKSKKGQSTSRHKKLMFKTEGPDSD

In the case of `O=C(N[C@@H](c1ccccc1)[C@@H]1CCCCN1)c1cccc(C(F)(F)F)c1Cl`, the AC50 (as a rule, the concentration giving half of the maximal activity seen) in assay [1] is 50 µM (active); in assay [2] it was 50 µM (active); in assay [4], 89.5 µM (active); in assay [5] it was 75.2 µM (active); in assay [6] it was 40.5 µM (active); in [7] it was 50 µM (active). Also, the AC50 in [9] was 83.8 µM (active); in assay [10], 91.4 µM (active); in assay [11], 80.3 µM (active); in assay [12], 37.1 µM (active); in [13] it was 78.9 µM (active); in assay [15] it was 82.3 µM (active). Moreover, in [16], the AC50 is 82.2 µM (active). Moreover, the molecule was called inactive in [3], in [8], in assay [14] and in assay [17].

With `Cc1ccc(C(C)(C)C)c(O)c1`, the outcome in [1], in assay [2], in assay [3], in assay [4], in [5] and in assay [6] was inactive. Moreover, the outcome in [7], in [8], in assay [9], in assay [10], in [11] and in [12] was inactive. Moreover, the result in assay [13], in [14], in assay [15], in [18], in assay [16] and in assay [17] was inactive. For the same molecule, the result in assay [19] was inactive.

With `C/C=C/c1ccc(OC)cc1`, the molecule was classed as inactive in assay [1], in assay [2], in [3], in [4], in [5] and in assay [6]. The call in [7], in [8], in assay [9], in assay [10], in [11] and in [12] was inactive. Moreover, the result in assay [13], in [14], in [15], in assay [16] and in assay [17] was inactive.

Regarding `Nc1nc(Cl)nc2c1ncn2[C@H]1C[C@H](O)[C@@H](CO)O1`, the outcome in assay [1], in [3], in [8], in assay [9], in assay [10] and in assay [11] was inactive. Also, the outcome in assay [18] and in [19] was inactive. Further, the concentration at half-maximal activity (AC50) was 0.636 µM (active) in assay [2]; 1.92 µM (active) in assay [4]; 3.12 µM (active) in [5]; 0.811 µM (active) in assay [6]; 0.452 µM (active) in assay [7]; 0.999 µM (active) in assay [12]. In addition, the half-maximal activity concentration (AC50) in assay [13] was 2.81 µM (active); in [14], 0.2 µM (active); in [15] it was 0.365 µM (active); in assay [16] it was 0.732 µM (active); in assay [17], 0.888 µM (active).
